# Reference: PubChem BioAssay AID1850 (Southern Research Specialized Biocontainment Screening …, 2009)
# The campaign covered roughly 310,000 compounds. About 1,000 (0.32%) were called active. A selection follows. Potency and affinity values are given separately. Unmarked numbers belong to inactive results. The rule behind the calls is not given here.
# Assay: PhoP regulon inhibitors, Salmonella typhi PhoP promoter GFP reporter, confirmatory (AID 1850);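 note: 0% = induced wells with vehicle and 100% = uninduced wells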
# Conditions: fluorescence, 4 h, at 50 µM, stronger effect = higher value
row,Structure (SMILES),inhibition [%]
1,Cc1ccc2c(c1)NC(=O)C(CC(=O)NCCCN1CCCCC1)O2 (configuration not stated),-5.47
2,COc1cc(Cl)c(C)cc1NC(=O)CCCN1C(=O)CCC1=O,-6.87
3,CN1CCN(C(=O)c2ccc(CS(=O)Cc3ccc(Cl)cc3)o2)CC1 (configuration not stated),-3.59
4,COc1cccc(CNS(=O)(=O)c2ccc(S(=O)(=O)NC3CC3)cc2)c1,0.68
5,CCCc1cc(=O)oc2c3c(cc(OCC(=O)N4CCC[C@H]4C(=O)O)c12)OC(C)(C)CC3,-1.72
6,COc1ccc(CNC(=O)CSc2nnnn2-c2ccc(O)cc2)cc1,4.45
7,Cc1ccc(CN2CCC(CNS(=O)(=O)c3ccc(-c4ccc(=O)[nH]n4)s3)CC2)cc1,-17.1
8,Cc1ccc(Nc2nc(N)nc(CSC(=S)N3CCN(c4ccccc4)CC3)n2)cc1,5.34
9,COc1ccccc1NC(=O)Nc1ccc(CC#N)cc1,-23.3
10,O=c1oc2ccccc2n1Cc1ccccc1F,0.75
11,O=c1[nH]cc(NCCc2ccccc2)c(=O)[nH]1,2.68
12,O=C(N/N=C/c1cc(Cl)ccc1O)c1ccc(Br)cc1,-15.2
13,O=C(N/N=C/c1cc(Br)cc(Br)c1O)c1cccc(S(=O)(=O)N2CCOCC2)c1,17.9
14,COc1c(Br)cc(Br)cc1/C=N/NC(=O)c1ccncc1,-12.1
15,O=C(N/N=C/c1cccnc1)c1cccc(Cl)c1,41
16,O=C(CP(=O)(c1ccccc1)c1ccccc1)N/N=C/c1cc(Br)cc(Br)c1O,-0.96
17,CC(=O)Nc1ccc(C(=O)N/N=C/c2cc(Br)cc(Br)c2O)cc1,-13.1
18,O=C(CNC(=O)c1ccncc1)N/N=C/c1cc(Br)ccc1O,14.9
19,O=C(N/N=C/c1cc([N+](=O)[O-])ccc1O)c1ccncc1,12.7
20,COc1ccccc1C(=O)Nc1nnc(SCC(=O)Nc2ccc3c(c2)oc2ccccc23)s1,-0.02
21,COc1cc(/C=C2/NC(=O)NC2=O)ccc1OCC(=O)Nc1ccc(F)cc1,1.58
22,C=CCn1c(CSc2ccc(C)cc2)n[nH]c1=S,2.92
23,Cn1ncc(Cl)c1C(=O)N1CCN(c2ncccn2)CC1,10.1
24,Cc1cccc(NC(=O)COC(=O)CCCC2=NS(=O)(=O)c3ccccc3N2)c1,-3.69
25,C=C(C)CC1N(c2cccc(OC)c2)C(=O)C2C(C(=O)O)C3C=CC21O3 (configuration not stated),-1.1

row,Structure (SMILES),inhibition [%]
1,CCCCn1c(=O)[nH]c(=O)c2c1nc(-c1cc(Br)ccc1OC)n2C,1.08
2,O=C(CSC(=S)N1CCCC1)Nc1ncc(Cl)cc1Cl,-5.14
3,CC(O)(CS(=O)(=O)Cc1ccccc1)C(=O)Nc1ccc(C(F)(F)F)cc1 (configuration not stated),9.99
4,CCc1ccccc1NC(=O)COc1cccc(-n2cnnn2)c1,-5.08
5,CC(C)OCCCNC(=O)c1ccc(NC(=O)C2=CSCCO2)cc1,-8.42
6,COc1ccc(S(=O)(=O)N2CCN(c3ncccn3)CC2)cc1[N+](=O)[O-],-20.4
7,Cc1ccc(Nc2cc(C)nn2-c2nc(C)cc(C)n2)cc1,5.85
8,Cc1cc(Nc2ccccc2)n(-c2nc3ccccc3[nH]2)n1,-0.39
9,Cc1cc(C)n(-c2nc(O)cc(=O)[nH]2)n1,-1.88
10,Cc1cc(C)n(-c2nnc(C)c(=O)[nH]2)n1,-0.21
11,FC(F)(F)c1cccc(Oc2cc(C(F)(F)F)nc(-c3ccccn3)n2)c1,1.08
12,CCOc1ccc(N2C(=O)C3ON(c4ccccc4)C(c4cccs4)C3C2=O)cc1 (configuration not stated),9.38
13,CCCCC(=O)N1CCN(c2nc3ccc(F)cc3s2)CC1,-7.63
14,Cc1cc(C)cc(NC2=C(N)C(=O)c3ccccc3C2=O)c1,-9.49
15,O=C1C(=O)c2ccc(-c3ccccc3)cc2-c2ccccc21,1.01
16,Nc1ccc(Br)c2c1C(=O)c1ccccc1C2=O,-1.04
17,Nc1ccc2c(c1)C(=O)C(=O)c1ccccc1-2,6.22
18,COc1ccc(/C=C/C(=O)c2ccc(O)cc2)cc1CN1CCOCC1,-8.66
19,CC(=O)Oc1ccc2c(=O)oc(-c3ccccc3C)nc2c1,-4.89
20,CN(C)CCOC1c2ccccc2C=Cc2ccccc21,10.7
21,O=C1N=C2SCCN2/C1=C\c1ccc(Cl)cc1,3.83
22,O=C(NCc1nc(-c2ccccc2)no1)c1cccs1,-6.48
23,COc1cccc(/C=N/NC(=O)CN2CC(c3ccccc3)CC2=O)c1O (configuration not stated),3.81
24,COc1cccc(/C=N/NC(=O)CN2CC(c3ccccc3)CC2=O)c1OC (configuration not stated),-3.73
25,COc1cc(OC)c(C2=NOC(C(=O)N3CCc4ccccc4C3)C2)cc1Cl (configuration not stated),-5.06

row,Structure (SMILES),inhibition [%]
1,COC(=O)c1cccc(N(CC(=O)NC2CCCCC2)C(=O)CNC(=O)c2cccs2)c1,7.52
2,CCN(CC)c1ccc(CNc2nc3ccccc3n2CCN2CCOCC2)cc1,6.95
3,COc1ccc(CNc2nc3ccccc3n2CCN2CCCCC2)cc1,-9.45
4,COC(=O)N/N=C/c1ccccc1,3.82
5,COC(=O)N/N=C/c1ccccc1Cl,9.79
6,O=C(CSc1ccc2c(c1)OCCO2)NC(=O)Cc1ccccc1,-0.51
7,Cc1cccc(/C=C/c2onc(C)c2S(=O)(=O)N2CCC(C(=O)N3CCCCCC3)CC2)c1,-16.2
8,CCOC(=O)c1cc2c(=O)n3ccccc3nc2n(C)c1=NC(=O)c1c(-c2c(F)cccc2Cl)noc1C,-5.85
9,CC1CCCCN1CCCNC(=O)c1ccc(Br)cc1 (configuration not stated),8.17
10,CC(C)CNC(=O)COC(=O)c1ccc(Cl)c(S(=O)(=O)N2CCc3ccccc32)c1,1.54
11,C[C@@H](NCCc1ccc(O)cc1)[C@@H](O)c1ccc(O)cc1,-9.6
12,C[C@H](NCCc1ccc(O)cc1)[C@H](O)c1ccc(O)cc1,-4.37
13,Cc1ccnc(NC(=O)C(C)N2C(=O)c3ccccc3S2(=O)=O)c1 (configuration not stated),6.11
14,CCOc1ccccc1NC(=O)NNC(=O)c1ccc2ccccc2c1,9
15,COc1cccc(-c2nnc(NC(C)=O)o2)c1,-10.6
16,O=C(Nc1nnc(-c2ccco2)o1)c1ccc(Cl)s1,2.73
17,COCCN(C(=O)COC(=O)C1(C)CC1(Cl)Cl)c1c(N)n(Cc2ccccc2)c(=O)[nH]c1=O (configuration not stated),-4.07
18,O=C(NC1CCN(C(=S)Nc2ccc(F)cc2)CC1)C1CCCCC1,1.22
19,Cc1ccc(CNC(=O)C2CCC(=O)N(Cc3cccc(C(F)(F)F)c3)C2)o1 (configuration not stated),-2.94
20,O=C(CCN(CCO)Cc1ccccc1)Nc1ccc(Br)cc1,20.3
21,Cc1ccc(NC(=O)CN(C)C2CCCCC2)cc1Cl,17.3
22,Cc1ccc(NC(=O)CNCc2ccccc2)c(Br)c1,19.8
23,Cc1ccc(NC(=O)CNCc2cccs2)cc1Br,2.2
24,CCN(CCC(=O)Nc1cc(OC)cc(OC)c1)Cc1ccccc1,-6.75
25,CN(CC(=O)Nc1ccc(Cl)c(Cl)c1)C1CCCCC1,9.2

row,Structure (SMILES),inhibition [%]
1,N#Cc1cc(NC(=O)c2ccc(F)cc2)c(=O)n2c1[nH]c1ccccc12,-0.7
2,CCn1cc(CN2CCC(C(=O)Nc3cccc(-c4cccc(OC)c4)c3)CC2)cn1,-5.91
3,CN1CCN(C(=O)/C(=C\c2ccccc2)c2ccccc2)CC1,3.28
4,Cc1cccc(-n2cc(-c3ccccc3)c3c(=O)[nH]cnc32)c1,-10.3
5,COc1ccc(CCNC(=O)CN(c2cccc([N+](=O)[O-])c2)S(C)(=O)=O)cc1,-12
6,Cc1ccccc1C(=O)N1CCN(S(=O)(=O)c2ccccc2)CC1,-4.37
7,O=C(CSc1nnc(SCc2ccccc2Cl)s1)N/N=C/c1ccc(C(=O)O)cc1,-6.94
8,COC(=O)c1cc(S(=O)(=O)N2CCN(c3ccccc3F)CC2)c[nH]1,-1.3
9,O=C1CSC(=S)N1c1cccc(Cl)c1,-2.26
10,O=C(O)c1cccc(N2C(=O)CSC2=S)c1,65.1
11,Cc1cc(NC(=O)NN2CCOCC2)nn1-c1c(Cl)cccc1Cl,-1.26
12,Nc1nc(SCC(=O)Nc2ccc([N+](=O)[O-])cc2)[nH]c(=O)c1NC(=O)c1ccc(Br)o1,-2.49
13,c1cncc(-c2nnc(SCc3cccc4ccccc34)o2)c1,8.54
14,Cc1ccc2[nH]c3c(c2c1)CCc1cn[nH]c1-3,-6.69
15,c1ccc2c3c([nH]c2c1)-c1[nH]ncc1CC3,-5.34
16,Cc1ccc2c(c1)C1C3CCC(C3)C1S(=O)N2 (configuration not stated),-0.67
17,COc1cc2ccccc2cc1C(=O)Nc1cccnc1,-16.1
18,Clc1ccc(Cc2ccc(Cl)nn2)c(Cl)c1,-3.15
19,Nc1nc(-c2ccccn2)nc(N)c1Cc1ccc(Cl)cc1Cl,-4
20,Cc1nc(N)c(Cc2ccccc2F)c(N)n1,8.16
21,Nc1nnc(Cc2ccc(Cl)cc2Cl)s1,-0.54
22,CCOC(=O)C1(Cc2cccc(OC)c2)CCN(Cc2cnc(SC)nc2)CC1,-3.1
